Laboratory results as given in PubChem BioAssay AID720575 (National Center for Advancing Translational Sciences (NCATS), 2013).
This is one part of the list. Where a call stands in place of a potency, no number is given. Inconclusive results are not listed. Active and inactive are the calls of the source. The call rests on the fitted dose curve; in most records, active means well fitted inhibition curve with a large enough effect; inconclusive means small, poorly fitted or top-dose-only effect; inactive means no such curve, though single readings can be large or run the other way.

Assay: qHTS Assay for Inhibitors of Hepatitis C Virus (HCV): Confirmation Assay for Cherry-picked Compounds
Conditions: Potency: inhibition
From the text: Hepatitis C virus (HCV) infects about 200 million people in the world. Many infected people progress to chronic liver disease including cirrhosis with a risk of developing liver cancer. To date, there is no effective vaccine for hepatitis C. Current therapy based on interferon is only effective in about half of the patients and is associated with significant adverse effects. The fraction of people with HCV who can complete a successful treatment is estimated to be no more than 10 percent. Recent development of direct-acting antivirals against HCV, such as protease and polymerase inhibitors, is promising but still requires combination with peginterferon and ribavirin for maximal efficacy. In addition, these agents are associated with high rate of resistance and many have significant side effects. Due to the lack of a culture system for infectious HCV, the search for new HCV drugs has been greatly hampered. […] High-throughput screening (HTS) with an infectious HCV system would cover the complete spectrum of potentially druggable targets in all stages of HCV lifecycle, and would have more biological relevance than other cell-based assays. […]
Cells were plated in a 1536-wel tissue culture grade plates at a final concentration of 1,000 cells/well (3 uL volume). […] The luciferase activity was read for 15 sec using the PerkinElmenr ViewLux plate reader.
Further: nearly all actives have a fitted effect of over 80% in size.

SMILES | Potency
CC1=CC(=Cc2sc3ccccc3[n+]2C)C=C(C)O1 | 4.99 µM (active)
CC[N+]1(C)CCCC(OC(=O)C(O)(c2ccccc2)c2ccccc2)C1 (configuration not stated) | inactive
